Reference: the supplement of paper PMC10849652
Targets with a hit are over-represented here; the source holds about 8,800 in all. About 0.5% of all pairs of compound and target were hits.

Key:
Test in all cases: log2 fold change, soluble protein after heating vs DMSO (PISA); higher = thermal stabilisation; K562 lysate, 10 uM; active = over 0.2 and 3.5 SD of the protein, either way, in both replicates (recomputed)
[1] = compound: C1=CC=C(C=C1)[C@H](COC2=CC3=C(C=C2)NC(=O)N3)NC(=O)C4=CC=CN(C4=O)CC5=CC(=C(C=C5)F)F
Method in brief: (§1)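 Log-two fold change in thermal stability relative to solvent controls is reported from duplicates. For each sample, crude K562 extract from dounce-homogenised pellets in PBS pH 7.4 with 1 mM MgCl2, at 1 mg/mL protein, was treated with 10 μM compound for 30 min. Aliquots heated for 3 min across 48°C-58°C were pooled, brought to 0.5% NP-40 at 4°C and cleared at 21,000xg for 90 min. The supernatant was quantified by TMTpro 16plex LC-MS/MS with channel sums equalised.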

[2] = compound: CC1=C(SC2=C1C(=N[C@H](C3=NN=C(N32)C)CC(=O)N)C4=CC=C(C=C4)Cl)C
Method in brief: as §1

[3] = compound: CC1=C2C(=CC=C1)N=C(N(C2=O)C3=CC=CC=C3C)CN4C=NC5=C(N=CN=C54)N
Method in brief: as §1

[4] = compound: Cc1sc2c(c1C)C(c1ccc(Cl)cc1)=N[C@@H](CC(=O)OC(C)(C)C)c1nnc(C)n1-2
Method in brief: as §1

[5] = compound: c1ccc([C@@H]2C[C@H]2NC2CCNCC2)cc1
Method in brief: as §1

Measured: log2 fold change

IMPDH2 (UniProt H0Y4R1)
inactive: [1] -0.048 | [2] 0 | [3] -0.077 | [4] -0.018 | [5] -0.203

HAUS7 isoform 2 (UniProt Q99871)
Sequence of UniProt Q99871 (Q99871 whole entry, looked up): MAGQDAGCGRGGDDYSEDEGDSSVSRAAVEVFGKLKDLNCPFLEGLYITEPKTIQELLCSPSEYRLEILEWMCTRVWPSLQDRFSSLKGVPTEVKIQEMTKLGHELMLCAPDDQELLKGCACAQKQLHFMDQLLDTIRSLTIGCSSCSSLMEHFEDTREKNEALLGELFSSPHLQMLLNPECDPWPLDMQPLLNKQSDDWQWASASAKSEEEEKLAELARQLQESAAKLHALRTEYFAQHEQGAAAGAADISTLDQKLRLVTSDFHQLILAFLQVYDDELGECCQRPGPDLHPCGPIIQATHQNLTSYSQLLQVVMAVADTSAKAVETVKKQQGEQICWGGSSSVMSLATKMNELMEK
inactive: [1] 0.163 | [2] 0.036 | [3] 0.019 | [4] 0.069 | [5] 0.032

HNRNPH2 (UniProt P55795)
Sequence of UniProt P55795 (P55795 whole entry, looked up): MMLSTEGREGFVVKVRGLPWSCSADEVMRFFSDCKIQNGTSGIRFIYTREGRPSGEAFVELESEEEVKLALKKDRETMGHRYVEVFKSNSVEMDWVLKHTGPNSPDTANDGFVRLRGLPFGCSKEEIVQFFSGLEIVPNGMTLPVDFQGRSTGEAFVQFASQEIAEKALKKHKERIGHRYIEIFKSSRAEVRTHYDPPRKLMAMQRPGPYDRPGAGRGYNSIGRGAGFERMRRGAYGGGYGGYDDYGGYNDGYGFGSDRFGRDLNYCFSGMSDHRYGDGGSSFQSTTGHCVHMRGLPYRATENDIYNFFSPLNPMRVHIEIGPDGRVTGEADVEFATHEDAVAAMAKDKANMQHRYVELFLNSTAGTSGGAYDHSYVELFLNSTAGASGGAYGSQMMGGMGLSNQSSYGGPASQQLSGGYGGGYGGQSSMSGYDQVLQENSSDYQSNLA
inactive: [1] 0.036 | [2] -0.007 | [3] 0 | [4] 0.105 | [5] -0.011

HIST2H2AA3 (UniProt Q6FI13)
inactive: [1] 0.017 | [2] 0 | [3] -0.111 | [4] 0.268 | [5] 0.277

GNL3 (UniProt Q9BVP2)
Sequence of UniProt Q9BVP2 (Q9BVP2 whole entry, looked up): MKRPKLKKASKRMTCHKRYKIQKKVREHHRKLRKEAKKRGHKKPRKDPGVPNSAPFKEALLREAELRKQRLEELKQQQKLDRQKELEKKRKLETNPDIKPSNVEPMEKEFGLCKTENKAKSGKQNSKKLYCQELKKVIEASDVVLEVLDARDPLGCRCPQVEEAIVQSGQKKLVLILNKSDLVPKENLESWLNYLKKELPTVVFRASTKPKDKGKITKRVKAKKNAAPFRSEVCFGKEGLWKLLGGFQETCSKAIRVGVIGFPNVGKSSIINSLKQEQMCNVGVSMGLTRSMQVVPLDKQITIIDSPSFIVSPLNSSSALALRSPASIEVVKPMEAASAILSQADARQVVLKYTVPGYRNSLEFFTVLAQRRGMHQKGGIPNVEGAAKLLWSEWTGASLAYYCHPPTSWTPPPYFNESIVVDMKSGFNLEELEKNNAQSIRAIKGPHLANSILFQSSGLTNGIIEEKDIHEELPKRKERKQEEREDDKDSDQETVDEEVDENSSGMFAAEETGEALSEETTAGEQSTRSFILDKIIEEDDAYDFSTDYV
inactive: [1] 0.018 | [2] 0.087 | [3] 0.006 | [4] -0.023 | [5] 0.041

ILK (UniProt Q13418)
Sequence of UniProt Q13418 (Q13418 whole entry, looked up): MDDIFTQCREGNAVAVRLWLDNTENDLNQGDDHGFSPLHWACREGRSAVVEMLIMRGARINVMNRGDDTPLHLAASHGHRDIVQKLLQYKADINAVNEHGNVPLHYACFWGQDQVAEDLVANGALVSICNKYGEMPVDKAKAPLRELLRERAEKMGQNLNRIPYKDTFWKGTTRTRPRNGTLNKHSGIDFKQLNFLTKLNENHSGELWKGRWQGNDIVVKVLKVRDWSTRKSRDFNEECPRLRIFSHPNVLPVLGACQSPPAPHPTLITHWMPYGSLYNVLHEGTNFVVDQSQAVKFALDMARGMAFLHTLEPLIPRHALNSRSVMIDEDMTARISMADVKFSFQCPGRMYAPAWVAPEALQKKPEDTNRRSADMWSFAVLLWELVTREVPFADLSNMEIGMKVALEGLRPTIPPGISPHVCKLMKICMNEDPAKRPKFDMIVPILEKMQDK
inactive: [1] -0.009 | [2] -0.019 | [3] 0.004 | [4] 0.027 | [5] -0.002

IGF2BP3 (UniProt O00425)
Sequence of UniProt O00425 (O00425 whole entry, looked up): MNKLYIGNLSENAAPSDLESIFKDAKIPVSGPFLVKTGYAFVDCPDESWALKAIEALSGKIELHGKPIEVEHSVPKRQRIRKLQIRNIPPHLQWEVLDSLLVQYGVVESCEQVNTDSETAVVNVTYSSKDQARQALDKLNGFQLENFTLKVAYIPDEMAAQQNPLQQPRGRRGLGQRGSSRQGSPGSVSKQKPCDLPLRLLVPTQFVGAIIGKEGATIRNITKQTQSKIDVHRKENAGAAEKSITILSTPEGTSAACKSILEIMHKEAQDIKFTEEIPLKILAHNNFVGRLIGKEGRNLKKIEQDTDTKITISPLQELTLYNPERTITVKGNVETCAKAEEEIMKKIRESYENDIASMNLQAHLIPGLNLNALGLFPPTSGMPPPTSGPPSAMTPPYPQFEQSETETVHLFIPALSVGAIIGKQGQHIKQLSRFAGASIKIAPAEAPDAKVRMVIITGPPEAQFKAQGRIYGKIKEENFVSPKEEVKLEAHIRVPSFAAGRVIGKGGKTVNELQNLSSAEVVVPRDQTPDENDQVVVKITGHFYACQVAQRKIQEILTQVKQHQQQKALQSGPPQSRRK
inactive: [1] -0.02 | [2] 0.005 | [3] 0.009 | [4] 0.035 | [5] -0.002

GPX4 (UniProt P36969)
Sequence of UniProt P36969 (P36969 whole entry, looked up): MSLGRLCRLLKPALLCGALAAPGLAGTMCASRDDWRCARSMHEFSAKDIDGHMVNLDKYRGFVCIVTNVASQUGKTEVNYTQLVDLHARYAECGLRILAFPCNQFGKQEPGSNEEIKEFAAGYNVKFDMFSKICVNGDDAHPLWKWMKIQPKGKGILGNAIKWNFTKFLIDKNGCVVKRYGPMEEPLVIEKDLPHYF
inactive: [1] 0.018 | [2] -0.01 | [3] 0.036 | [4] -0.03 | [5] 0.048

GLUD2 (UniProt P49448)
Sequence of UniProt P49448 (P49448 whole entry, looked up): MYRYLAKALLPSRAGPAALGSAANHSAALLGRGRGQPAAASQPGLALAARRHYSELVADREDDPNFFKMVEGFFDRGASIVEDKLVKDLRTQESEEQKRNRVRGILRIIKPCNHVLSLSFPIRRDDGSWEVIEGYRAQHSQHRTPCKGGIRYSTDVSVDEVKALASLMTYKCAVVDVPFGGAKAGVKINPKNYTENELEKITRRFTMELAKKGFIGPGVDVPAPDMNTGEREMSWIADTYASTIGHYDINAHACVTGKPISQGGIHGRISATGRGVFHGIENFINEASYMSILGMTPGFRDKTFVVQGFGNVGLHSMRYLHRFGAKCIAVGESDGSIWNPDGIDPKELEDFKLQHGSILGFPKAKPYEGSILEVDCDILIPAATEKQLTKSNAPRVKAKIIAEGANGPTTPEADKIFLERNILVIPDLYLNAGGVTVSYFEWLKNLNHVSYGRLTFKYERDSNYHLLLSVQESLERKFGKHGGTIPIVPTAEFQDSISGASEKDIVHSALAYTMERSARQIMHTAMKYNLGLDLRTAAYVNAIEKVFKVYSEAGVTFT
inactive: [1] -0.001 | [2] 0.031 | [3] 0.265 | [4] 0.019 | [5] 0.022
